Screening data from PubChem.
PriA SSB inh: K. pneumoniae PriA-SSBct interaction inhibition | AlphaScreen SSBct-PriA binding, biotinylated peptide | inhibition, % at 33 µM | actives 0.6% (n = 430,000) | AID 1272365; in the data active = inhibition mostly above about 37%, no sharp cut-off; inactive = mostly below about 20%;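 note: plate controls were negative control peptide for no effect and reference peptide for full effect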
MazF activator: activators of E. coli MazEF toxin-antitoxin RNase; AID 504720; activation, % at 20 µM; P0AE70; actives 0.32% (n = 350,000); FAM/BHQ RNA-DNA oligo cleavage fluorescence, 5 h; in the data active = activation above about 50%
PfHsp40 rescue: compounds rescuing yeast from Plasmodium falciparum HSP40 toxicity; S. cerevisiae expressing PfHsp40, growth rescue, ATP luminescence; growth rescue, % at 12.5 µM; actives 0.68% (n = 340,000); in the data active = growth rescue above about 28%, passing the limit was not always enough;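 note: yeast W303a lacking pdr1 and pdr3 grown in galactose medium; growth measured after three days at 30 °C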
PrPC TRFRET: cell surface PrPC inhibition, primary TR-FRET screen; inhibition, % at 13.8 µM; P04156; AID 720596; actives 0.43% (n = 370,000); TR-FRET read-out; in the data active = inhibition above about 24%; note: 0% = median of the test wells and 100% = reference compound wells
PrP 5UTR inh: inhibition of PrP 5' UTR reporter expression; actives 0.35% (n = 340,000); inhibition, % (test concentration not listed); cell-based PrP 5' UTR mRNA reporter, plate reader; AID 488862; in the data active = inhibition above about 52%; note: 0 = median of the neutral control wells
PrPC confirm: cell surface PrPC inhibition, TR-FRET confirmation. cell surface PrPC level. AID 743200. actives 65% (n = 1,500). inhibition, % at 13.8 µM. shares compounds with PrPC TRFRET; in the data active = inhibition above about 25%
LD9 cytotox: LD9 cell cytotoxicity, PrPc inhibitor counter-screen. actives 29% (n = 1,500). shares compounds with PrPC TRFRET. LD9 cells cytotoxicity, luminescence viability. inhibition, % at 13.8 µM; in the data active = inhibition above about 9.5%
* marks the source's active call; other numbers are inactive results; x = not tested or not shown. Compounds with a hit are over-represented: about 1.8% of the library has one in this group of screens.

SMILES | PriA SSB inh | MazF activator | PfHsp40 rescue | PrPC TRFRET | PrP 5UTR inh | PrPC confirm | LD9 cytotox
NC(=O)c1cc(NC(=O)c2cc(Br)c(Br)s2)cc(C(N)=O)c1 | 6 | 10 | 2 | 46* | -25 | 47* | 0
N#Cc1ccc(C(=O)OCC(=O)N2CCCC2)cc1 | 0 | 4 | 0 | 9 | -17 | x | x
CCOC(=O)N1CCC(Nc2c(N3CCN(c4cc(Cl)ccc4C)CC3)c(=O)c2=O)CC1 | -15 | -2 | 1 | -16 | -31 | x | x
O=C(Cc1ccccc1[N+](=O)[O-])NCCCN1CCOCC1 | -1 | 10 | 0 | -7 | -10 | x | x
O=C(NCc1ccco1)c1ccc(S(=O)(=O)N2CCCc3ccccc32)cc1 | -4 | -3 | 3 | 8 | -17 | x | x
CCOc1cc(S(=O)(=O)n2cc(-c3ccc(F)cc3)c(N)n2)cc(OCC)c1OCC | 1 | 1 | -1 | 29* | -11 | 19 | 4
O=c1c2cn[nH]c2[nH]c(=S)n1-c1cccc2ccccc12 | -7 | 4 | -1 | 40* | -23 | 46* | -6
CCOC(=O)CSc1nc(C2CC2)nc2ccccc12 | -2 | -3 | 1 | 25* | -10 | 43* | -3
CCOc1ccc(N(C)S(=O)(=O)c2ccsc2-c2nc(-c3ccccc3C)no2)cc1 | 2 | x | x | x | x | x | x
CC(C)c1oc(=O)cc2c1[C@@H](O)[C@H]1OC(=O)[C@@]3(C)C[C@@H](O)[C@@H](O)[C@@]2(C)C13 (some centres undefined) | -4 | 10 | 1 | 64* | -69 | 58* | 11*
NC(=O)COC(=O)CC(c1ccccc1)c1ccccc1 | -3 | 3 | 1 | 1 | -7 | x | x
Cn1cc(C2NC(=O)c3ccccc3N2)c2ccccc21 (centres undefined) | 5 | 2 | 0 | 25* | -67 | 20 | -4
O=C(CSc1cccc2cccc(Cl)c12)OCC(=O)N1CCN(C(=O)c2ccco2)CC1 | -5 | -11 | 0 | 43* | -6 | 44* | -1
Cc1cc(C)c(S(=O)(=O)N2CCOC2CNC(=O)C(=O)NCc2cccnc2)c(C)c1 (centres undefined) | -10 | 1 | 1 | 4 | -27 | x | x
COc1ccc2c(c1)CNC2CS(=O)(=O)NCCc1ccccc1 (centres undefined) | x | x | x | -5 | x | x | x
CC(=O)c1cccc(S(=O)(=O)NC(C)C2CC3CCC2C3)c1 (centres undefined) | -21 | 0 | 1 | 2 | -18 | x | x
O=C(NN=Cc1cc(Br)ccc1O)c1ccccc1Cl | 7 | x | x | x | x | x | x
CCS(=O)(=O)N1CCCc2cc(NC(=O)c3ccccc3Cl)ccc21 | -11 | x | x | x | x | x | x
O=C(Nc1nc(-c2ccccc2)cs1)c1ccccc1NS(=O)(=O)c1ccc(F)cc1 | -13 | -6 | 7 | 35* | -6 | 30* | 32*
O=C(COc1cccc2c1CCN(Cc1ccccc1)C2=O)N1CCCCC1 | 13 | 4 | 2 | 29* | -8 | 18 | -3
C=CCNc1oc(Cc2cccc3ccccc23)nc1C#N | 3 | -14 | -1 | 3 | 4 | x | x
CC[C@H](C)[C@@H]1NC(=O)CNC(=O)c2csc(n2)[C@H](C(C)(C)O)OC(=O)C(C)(C)[C@H](CCCC(C)(Cl)Cl)OC(=O)c2csc1n2 | x | x | x | 34* | x | 26* | 9
O=C(Nc1nc(-c2ccccn2)cs1)c1cccc(S(=O)(=O)N2CCOCC2)c1 | 81* | 5 | 1 | 25* | 37 | 26* | 11*
COc1ccc(Cl)cc1C(=O)Nc1cccc(-c2ccc3nncn3n2)c1 | -2 | -61 | 0 | 83* | -2 | 88* | 3
CC[C@]12c3[nH]c4ccc(Cl)cc4c3CCN1C(=O)[C@@H](CC(=O)NC/C=C(\C)CCC=C(C)C)C[C@@H]2C(=O)N1CCN(C(=O)C2CC2)CC1 | -11 | 1 | -2 | 8 | -17 | x | x
N#CNC(=Nc1cccc(F)c1)SCc1ccccc1 | 8 | 2 | -1 | 31* | -16 | 14 | 4
Cn1c(=O)c2cc(NC(=O)CCc3ccc4c(c3)OCO4)ccc2n1Cc1ccc(F)cc1 | x | x | x | 31* | x | 19 | 6
COc1ccc(CNCc2cc3c(cc2[N+](=O)[O-])OCO3)cc1 | 13 | 3 | 0 | -21 | -11 | x | x
CCOC(=O)c1sc(NC(=O)CN2CC(C)OC(C)C2)nc1C (centres undefined) | 4 | 6 | -1 | 1 | -8 | x | x
CC[C@H](C)[C@@H]1NC(=O)[C@@H](CC(C)C)NC(=O)[C@H](C(C)C)NC(=O)[C@H]2CSSC[C@H](NC1=O)C(=O)N2 | x | x | x | 41* | x | 47* | 99*
